# Data: PubChem BioAssay (NCATS)
# Inconclusive results are not listed. Active and inactive are the calls of the source. Calls follow the shape of the dose curve; as a rule, active = well fitted activation curve with a large enough effect; inconclusive = small, poorly fitted or top-dose-only effect, or effect the other way; inactive = flat fitted curve, though single readings scatter.
# Assay: Cellular Toxicity (caspase-3) NIH 3T3 (AID 666);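 also: caspase signal read after 16 h compound exposure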
# Details: NIH 3T3 caspase-3 activation, apoptosis/toxicity, 0% DMSO, 100% is 100 µM tamoxifen; series mostly up to 92.2 µM
# From the text: NIH Chemical Genomics Center [NCGC]
# NIH Molecular Libraries Screening Centers Network [MLSCN]
# National Institutes of Environmental Health Sciences [NIEHS]
# National Toxicology Program [NTP]
# We have developed a 1536-well cell-based assay for quantitative high throughput screening (qHTS) against a number of cell lines to determine in vitro caspase 3/7 of small molecules. This particular assay uses the NIH 3T3 cell line which is derived from mouse fibroblasts.
# NCGC Assay Protocol Summary:
# The Caspase-Glo 3/7 assay (Promega) is a homogeneous method to measure caspase-3 and caspase-7 activities in cultured cells. The quantitation of caspase 3/7 activity is based on the cleavage of a peptide-aminoluciferin substrate. After caspase cleaves the substrate the free aminoluciferin is liberated and serves as the substrate of luciferase, which generates the light. The luminescent signal is proportional to amount of caspase 3/7 activity present.
# Using the Caspase-Glo 3/7 assay, the amount of caspase 3/7 activity was measured in the NIH 3T3 cell line with complete culture medium following compound treatment for 16 hours. The assay was performed in opaque white 1536-well plates. In the screen, tamoxifen and doxorubicin were used as positive controls. Library compounds were measured for their ability to cause the activation of caspase 3/7 in the cell line, as reflected by an increase in luminescence signal, in a concentration-dependent manner. Data were normalized to the controls for basal activity (DMSO only) and 100% stimulation (100 uM tamoxifen). AC50 values were determined from concentration-response data modeled with the standard Hill equation.
# qHTS protocol for caspase 3/7 assay in NIH 3T3 cells
# [Step] [Parameter] [Value] [Description]
# 1. Reagent; 5 uL; 1000 NIH 3T3 cells/well
# 2. Time; 5 hr; 37 °C incubation
# 4. Controls; 23 nL; Tamoxifen 0.23 uM to 100 uM & Doxorubicin 7.0 pM to 100 uM
# 5. Time; 16 hr; 37 °C incubation
# 6. Reagent; 5 uL; Caspase-Glo 3/7 reagent
# 7. Time; 20 min; Room Temperature
# 8. Detection; Luminescence; Viewlux plate reader
# Keywords: caspase 3/7, apoptosis, NIH 3T3 cell line, luminescence, NTPHTS, NTPHTS_NCGC, NIEHS, EPA, DSSTox, MLSMR, MLSCN, NIH Roadmap, qHTS, NCGC
row,Compound,outcome
1,Nc1cc(Cl)c(N)c(Cl)c1,inactive
2,NC=O,inactive
3,CC(=O)c1nccs1,inactive
4,CC(C)(c1cc(Br)c(OCC(Br)CBr)c(Br)c1)c1cc(Br)c(OCC(Br)CBr)c(Br)c1 (stereo not given),inactive
5,Nc1nc(CC(=O)O)cs1,inactive
6,C=C(C)C(=O)OCCCCCC,inactive
7,Nc1cccc(O)c1,inactive
8,Fc1ccccc1,inactive
9,C=CCCCCCC,inactive
10,ClCCl,inactive
11,CCCCCO,inactive
12,O=CNc1ccccc1,inactive
13,O=[N+]([O-])c1ccccc1CCO,inactive
14,Nc1cc(Cl)c([N+](=O)[O-])cc1O,inactive
15,CC#N,inactive
16,COc1ccc(N)c(C)c1,inactive
17,O=[N+]([O-])c1ccc(Cl)cc1Cl,inactive
18,ICCc1ccccc1,inactive
19,CC(C)Cc1nccs1,inactive
20,O=C(O)c1ccccc1Cl,inactive

row,Compound,outcome
1,Cc1cccc(C(=O)O)c1,inactive
2,CC(C)c1ccccc1,inactive
3,CC(C)(C)c1ccc(OCC2CO2)cc1 (stereo not given),inactive
4,Cc1cc(C)cc(O)c1,inactive
5,CCCCCCCCC,inactive
6,O=C(O)/C=C/C(=O)O,inactive
7,Nc1cccc2c(=O)[nH][nH]c(=O)c12,inactive
8,CCOC(=O)C(C)C(C)=O (stereo not given),inactive
9,C=C(C)C(=O)OCC(C)C,inactive
10,C=CCCCC,inactive
11,CC1CCC2CC1C2(C)C (stereo not given),inactive
12,CC(C)(O)C(=O)O,inactive
13,C1CCC2OC2C1 (stereo not given),inactive
14,COc1ccc(N)c(OC)c1,inactive
15,[O-]/[N+](=N\O)c1ccccc1,inactive
16,C=CCOC(=O)COCCC(C)C,inactive
17,CCCCCCCCCCCCOCC1CO1 (stereo not given),inactive
18,Clc1ccccn1,inactive
19,CC(O)CC(C)O (stereo not given),inactive
20,CCN(CC)c1cccc(O)c1,inactive
